# Source: the supplement of paper PMC12067093, “Discovery and optimisation of a covalent ligand for TRIM25 and its application to targeted protein ubiquitination” (Chemical Science, 2025)
# Targets with the largest changes are over-represented here; the source holds about 21,000 in all.
# How the values were obtained:
# [1] = compound: CC1Cc2ccccc2N1C(=O)C1CCCN(C1)C(=O)CCl (mixture of isomers) [TRIM25 ligand 11 (diastereomer mixture)]; experiment: probe-labelled cysteine peptide fold change vs DMSO (competition) (log2 fold change); higher = less target engagement (more negative = stronger competition); details: THP-1, incubation time: 4 h
# compound 10 = compound: Cc1cc(ccc1-c1ccccc1)C(=O)N1CCCN(CC1)C(=O)CCl [compound 10]; experiment: as above; details: THP-1, incubation time: 4 h
# Sequence of UniProt Q562E7 (Q562E7 whole entry, looked up): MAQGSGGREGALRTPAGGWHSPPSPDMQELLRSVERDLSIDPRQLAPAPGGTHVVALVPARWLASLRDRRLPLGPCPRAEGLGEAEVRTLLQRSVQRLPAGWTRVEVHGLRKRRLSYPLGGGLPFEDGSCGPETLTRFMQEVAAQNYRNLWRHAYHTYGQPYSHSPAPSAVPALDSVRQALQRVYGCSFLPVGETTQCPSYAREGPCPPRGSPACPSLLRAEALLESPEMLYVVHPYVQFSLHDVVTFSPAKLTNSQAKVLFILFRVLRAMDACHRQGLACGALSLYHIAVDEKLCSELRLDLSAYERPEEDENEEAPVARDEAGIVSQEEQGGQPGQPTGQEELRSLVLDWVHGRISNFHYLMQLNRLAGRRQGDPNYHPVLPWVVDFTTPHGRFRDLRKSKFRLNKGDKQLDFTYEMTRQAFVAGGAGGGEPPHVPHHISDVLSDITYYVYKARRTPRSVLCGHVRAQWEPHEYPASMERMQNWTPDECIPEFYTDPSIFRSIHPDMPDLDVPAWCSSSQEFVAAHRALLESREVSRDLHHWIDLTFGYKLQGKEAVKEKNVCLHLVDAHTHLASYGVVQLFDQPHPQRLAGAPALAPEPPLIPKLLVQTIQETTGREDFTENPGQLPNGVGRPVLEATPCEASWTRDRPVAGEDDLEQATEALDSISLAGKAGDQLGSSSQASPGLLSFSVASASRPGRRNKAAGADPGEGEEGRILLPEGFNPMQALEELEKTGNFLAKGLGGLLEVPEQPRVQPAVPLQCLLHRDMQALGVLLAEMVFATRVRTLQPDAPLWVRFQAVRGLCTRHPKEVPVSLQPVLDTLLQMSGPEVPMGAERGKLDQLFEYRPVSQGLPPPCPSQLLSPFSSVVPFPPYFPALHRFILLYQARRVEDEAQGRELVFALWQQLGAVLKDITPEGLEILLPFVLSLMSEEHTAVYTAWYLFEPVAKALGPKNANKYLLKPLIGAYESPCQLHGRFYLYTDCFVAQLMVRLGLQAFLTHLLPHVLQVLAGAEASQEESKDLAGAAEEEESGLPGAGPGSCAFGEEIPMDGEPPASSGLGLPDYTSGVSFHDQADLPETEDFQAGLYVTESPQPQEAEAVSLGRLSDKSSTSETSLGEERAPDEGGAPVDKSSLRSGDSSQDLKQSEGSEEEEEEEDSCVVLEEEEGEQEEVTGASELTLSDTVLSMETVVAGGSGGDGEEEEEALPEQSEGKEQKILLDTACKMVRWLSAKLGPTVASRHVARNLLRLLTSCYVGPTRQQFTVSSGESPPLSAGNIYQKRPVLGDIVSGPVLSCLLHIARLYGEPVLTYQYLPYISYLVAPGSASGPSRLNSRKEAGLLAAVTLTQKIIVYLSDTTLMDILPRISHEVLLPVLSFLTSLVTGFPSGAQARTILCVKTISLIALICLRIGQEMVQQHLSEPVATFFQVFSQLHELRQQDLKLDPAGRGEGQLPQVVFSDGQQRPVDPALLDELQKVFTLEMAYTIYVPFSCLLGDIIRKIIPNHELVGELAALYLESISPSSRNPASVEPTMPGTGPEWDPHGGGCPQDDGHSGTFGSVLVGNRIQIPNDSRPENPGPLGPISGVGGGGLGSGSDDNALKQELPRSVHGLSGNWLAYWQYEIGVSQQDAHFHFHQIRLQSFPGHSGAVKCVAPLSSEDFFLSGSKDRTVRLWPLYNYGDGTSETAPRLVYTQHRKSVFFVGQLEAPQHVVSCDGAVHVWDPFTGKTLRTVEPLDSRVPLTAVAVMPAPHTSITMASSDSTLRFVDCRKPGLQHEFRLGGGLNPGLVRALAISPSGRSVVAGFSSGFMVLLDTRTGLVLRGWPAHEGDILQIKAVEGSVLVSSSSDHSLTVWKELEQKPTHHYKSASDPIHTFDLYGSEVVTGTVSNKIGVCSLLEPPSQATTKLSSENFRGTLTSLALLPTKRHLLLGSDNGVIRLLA
# Sequence of UniProt Q9H8G1 (Q9H8G1 whole entry): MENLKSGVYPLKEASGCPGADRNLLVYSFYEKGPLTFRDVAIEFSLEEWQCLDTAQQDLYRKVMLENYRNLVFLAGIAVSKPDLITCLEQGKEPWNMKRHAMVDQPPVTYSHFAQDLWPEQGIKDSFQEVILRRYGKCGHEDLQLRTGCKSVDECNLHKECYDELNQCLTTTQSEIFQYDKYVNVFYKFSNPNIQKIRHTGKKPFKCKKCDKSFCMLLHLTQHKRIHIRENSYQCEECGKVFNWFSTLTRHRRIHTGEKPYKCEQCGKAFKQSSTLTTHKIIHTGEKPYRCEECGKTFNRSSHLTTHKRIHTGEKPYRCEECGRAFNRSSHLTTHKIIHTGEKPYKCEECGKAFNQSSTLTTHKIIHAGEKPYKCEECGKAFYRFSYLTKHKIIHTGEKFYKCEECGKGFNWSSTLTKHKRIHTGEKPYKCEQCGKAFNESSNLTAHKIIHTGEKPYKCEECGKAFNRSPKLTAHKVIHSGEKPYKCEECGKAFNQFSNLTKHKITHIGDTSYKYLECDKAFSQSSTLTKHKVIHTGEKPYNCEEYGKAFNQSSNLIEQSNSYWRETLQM
# Sequence of UniProt Q8N1G0 (Q8N1G0 whole entry, looked up): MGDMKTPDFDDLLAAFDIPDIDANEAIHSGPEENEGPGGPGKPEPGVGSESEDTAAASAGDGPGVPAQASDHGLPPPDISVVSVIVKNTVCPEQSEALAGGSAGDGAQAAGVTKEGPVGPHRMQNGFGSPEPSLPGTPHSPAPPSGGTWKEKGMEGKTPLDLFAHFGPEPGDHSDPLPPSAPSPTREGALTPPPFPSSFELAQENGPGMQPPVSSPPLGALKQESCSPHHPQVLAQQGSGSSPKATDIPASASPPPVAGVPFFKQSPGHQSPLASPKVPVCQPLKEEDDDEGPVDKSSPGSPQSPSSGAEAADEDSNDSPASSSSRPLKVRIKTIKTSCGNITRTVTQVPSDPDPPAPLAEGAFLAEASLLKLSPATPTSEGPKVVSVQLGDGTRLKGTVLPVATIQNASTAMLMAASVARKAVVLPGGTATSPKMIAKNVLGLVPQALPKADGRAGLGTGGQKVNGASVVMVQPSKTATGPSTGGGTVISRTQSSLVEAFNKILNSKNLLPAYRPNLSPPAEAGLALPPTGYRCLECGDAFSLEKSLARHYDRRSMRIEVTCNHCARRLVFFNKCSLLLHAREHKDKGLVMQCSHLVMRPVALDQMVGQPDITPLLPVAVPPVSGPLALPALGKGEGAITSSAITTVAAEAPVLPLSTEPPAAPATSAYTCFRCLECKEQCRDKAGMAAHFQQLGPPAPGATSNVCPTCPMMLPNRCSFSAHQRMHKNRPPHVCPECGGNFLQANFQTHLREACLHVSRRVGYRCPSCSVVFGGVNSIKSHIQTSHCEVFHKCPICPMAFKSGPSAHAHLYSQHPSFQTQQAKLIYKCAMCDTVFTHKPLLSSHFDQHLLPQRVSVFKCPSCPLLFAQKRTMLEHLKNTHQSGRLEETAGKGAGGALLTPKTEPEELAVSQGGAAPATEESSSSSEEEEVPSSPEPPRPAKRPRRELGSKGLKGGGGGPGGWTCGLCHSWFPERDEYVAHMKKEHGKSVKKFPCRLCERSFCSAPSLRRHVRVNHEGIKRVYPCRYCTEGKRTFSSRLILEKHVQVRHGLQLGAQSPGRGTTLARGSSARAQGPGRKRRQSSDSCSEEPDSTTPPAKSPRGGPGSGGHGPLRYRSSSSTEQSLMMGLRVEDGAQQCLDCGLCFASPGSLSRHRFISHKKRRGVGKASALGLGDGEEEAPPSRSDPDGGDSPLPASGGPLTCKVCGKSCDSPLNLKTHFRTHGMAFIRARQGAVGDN
# Sequence of UniProt Q9Y3S2 (Q9Y3S2 whole entry, looked up): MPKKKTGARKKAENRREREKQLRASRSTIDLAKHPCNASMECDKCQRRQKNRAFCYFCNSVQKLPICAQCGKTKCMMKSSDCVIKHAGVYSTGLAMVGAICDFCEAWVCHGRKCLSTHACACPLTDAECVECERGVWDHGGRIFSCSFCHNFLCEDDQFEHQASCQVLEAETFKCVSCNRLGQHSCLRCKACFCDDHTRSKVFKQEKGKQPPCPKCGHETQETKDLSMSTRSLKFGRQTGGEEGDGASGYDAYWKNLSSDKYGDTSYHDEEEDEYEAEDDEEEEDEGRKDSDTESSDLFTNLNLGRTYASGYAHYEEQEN
# Sequence of UniProt P98170 (P98170 whole entry, looked up): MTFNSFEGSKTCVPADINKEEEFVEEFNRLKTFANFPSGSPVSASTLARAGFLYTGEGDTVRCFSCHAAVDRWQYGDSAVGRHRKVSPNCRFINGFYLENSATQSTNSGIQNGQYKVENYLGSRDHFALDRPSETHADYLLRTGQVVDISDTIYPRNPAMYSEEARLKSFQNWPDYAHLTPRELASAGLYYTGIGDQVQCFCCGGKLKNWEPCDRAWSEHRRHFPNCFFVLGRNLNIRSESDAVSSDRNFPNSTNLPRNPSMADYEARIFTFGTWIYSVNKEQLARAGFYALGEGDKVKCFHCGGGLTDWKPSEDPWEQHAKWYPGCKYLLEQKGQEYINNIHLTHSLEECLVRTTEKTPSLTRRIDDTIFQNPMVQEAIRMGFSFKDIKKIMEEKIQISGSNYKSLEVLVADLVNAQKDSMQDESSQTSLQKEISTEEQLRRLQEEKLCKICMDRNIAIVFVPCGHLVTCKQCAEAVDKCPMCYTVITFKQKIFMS
# Sequence of UniProt P61981 (P61981 whole entry, looked up): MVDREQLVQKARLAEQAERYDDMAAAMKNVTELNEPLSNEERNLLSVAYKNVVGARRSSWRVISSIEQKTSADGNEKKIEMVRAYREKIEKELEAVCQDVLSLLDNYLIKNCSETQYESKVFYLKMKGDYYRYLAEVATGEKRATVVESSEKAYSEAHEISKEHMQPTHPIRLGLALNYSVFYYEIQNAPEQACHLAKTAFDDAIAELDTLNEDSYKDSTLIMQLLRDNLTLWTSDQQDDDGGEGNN
# Sequence of UniProt Q8N6M9 (Q8N6M9 whole entry): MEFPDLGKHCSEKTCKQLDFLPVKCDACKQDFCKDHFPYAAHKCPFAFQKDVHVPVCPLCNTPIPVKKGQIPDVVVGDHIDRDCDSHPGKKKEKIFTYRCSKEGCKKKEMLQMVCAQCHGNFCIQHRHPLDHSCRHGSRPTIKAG
Target,probe-labelled cysteine peptide fold change ([1]; 10 µM),probe-labelled cysteine peptide fold change ([1]; 50 µM),probe-labelled cysteine peptide fold change (compound 10; 10 µM),probe-labelled cysteine peptide fold change (compound 10; 50 µM)
AAAS_Q9NRG9_335_CQTGCWSPDGSR (UniProt Q9NRG9),0.605,-0.129,–,–
XPO4_Q9C0E2_723_ANLVIQCENWWNLAK (UniProt Q9C0E2),–,–,0.102,-0.0501
ACTN4_O43707_879_RELPPDQAEYCIAR (UniProt O43707),0.0491,0.0892,–,–
ADAM15_Q13444_409_ALLDGMGSCLFER (UniProt Q13444),-0.145,0.146,–,–
ACADS_P16219_109_GCASTGVIMSVNNSLYLGPILK (UniProt P16219),0.201,0.216,–,–
WDR44_Q5JSH3_701_LITAANFCQNGK (UniProt Q5JSH3),–,–,-0.0485,0.165
XPO4_Q9C0E2_492_IAAEHCIPLLTSLLEER (UniProt Q9C0E2),–,–,0.012,0.2
ZFYVE19_Q96K21_435_CAGCDGDLFCAR (UniProt Q96K21),–,–,0.0027,-0.124
WDR77_Q9BQA1_172_AHAAQVTCVAASPHK (UniProt Q9BQA1),–,–,0.0618,0.254
WDFY4_Q6ZS81_2226_TEDFVSCIENYR (UniProt Q6ZS81),–,–,-0.17,-0.159
ZNF592_Q92610_592_IHVPASGYCCLECGDAFALEK (UniProt Q92610),–,–,-0.0351,-0.192
A6NIZ1_A6NIZ1_118_VKDTDDVPMILVGNKCDLEDER<|>RAP1B_P61224_118_VKDTDDVPMILVGNKCDLEDER (UniProt P61224+A6NIZ1),-0.583,-0.426,–,–
WDR3_Q9UNX4_183_WWDLDTQHCFK (UniProt Q9UNX4),–,–,0.0656,0.271
ADK_P55263_160_SLIANLAAANCYKK (UniProt P55263),-0.669,-0.408,–,–
ACADVL_P49748_237_TSAVPSPCGK (UniProt P49748),-0.126,-0.057,–,–
WDR81_Q562E7_215_GSPACPSLLR (UniProt Q562E7),–,–,-0.185,-0.529
ZNF691_Q5VV52_176_CQESFR (UniProt Q5VV52),–,–,-0.0275,-0.0396
ZFAND2B_Q8WV99_134_HRHPLDHDCSGEGHPTSR (UniProt Q8WV99),–,–,-0.148,0.178
ZNF430_Q9H8G1_138_CGHEDLQLR (UniProt Q9H8G1),–,–,-0.195,-0.412
XIAP_P98170_213_NWEPCDR (UniProt P98170),–,–,-0.0911,-0.654

Target,probe-labelled cysteine peptide fold change ([1]; 10 µM),probe-labelled cysteine peptide fold change ([1]; 50 µM),probe-labelled cysteine peptide fold change (compound 10; 10 µM),probe-labelled cysteine peptide fold change (compound 10; 50 µM)
ZNHIT3_Q15649_30_VPYCSVVCFR (UniProt Q15649),–,–,-0.0726,-1.11
ZNF687_Q8N1G0_91_NTVCPEQSEALAGGSAGDGAQAAGVTK (UniProt Q8N1G0),–,–,-0.392,-0.0527
YARS2_Q9Y2Z4_413_EAPFSEFFLDPGTSVLDTCRK (UniProt Q9Y2Z4),–,–,-0.161,-0.368
YY1AP1_Q9H869_689_AHMNVDIACAVADGENAFQGLEPK (UniProt Q9H869),–,–,-0.0161,0.141
YWHAG_P61981_194_LGLALNYSVFYYEIQNAPEQACHLAK (UniProt P61981),–,–,0.0292,0.41
ZW10_O43264_588_RLGTECFLAQMR (UniProt O43264),–,–,0.00573,-0.0952
ZNF189_O75820_262_CSDCGK<|>ZSCAN22_P52741_466_CSDCGK<|>ZNF16_Q09FC8_435_CSDCGK<|>ZNF81_Q2M218_640_CSDCGK<|>ZNF134_Q5JVG2_290_CSDCGK<|>ZNF415_Q8N8J6_574_CSDCGK (UniProt Q8N8J6+Q5JVG2+Q2M218+Q09FC8+P52741+O75820),–,–,0.0389,0.142
ZDHHC21_Q8IVQ6_112_CGHCVR (UniProt Q8IVQ6),–,–,0.0718,-0.0337
ZNF330_Q9Y3S2_120+122_CLSTHACACPLTDAECVECER (UniProt Q9Y3S2),–,–,0.16,-0.138
ZER1_Q7Z7L7_337_RPLQFLGLFENSLCR (UniProt Q7Z7L7),–,–,-0.124,-0.0583
ZFAND2A_Q8N6M9_84_GQIPDVVVGDHIDRDCDSHPGK (UniProt Q8N6M9),–,–,1.7,3.88
ZNHIT6_Q9NWK9_171_FVGQCIK (UniProt Q9NWK9),–,–,-0.528,-0.0997
ZZEF1_O43149_728_DTEESVCGATLLLR (UniProt O43149),–,–,-0.0306,-0.17
XPO1_O14980_528_DLLGLCEQKR (UniProt O14980),–,–,-0.248,-1.11
YTHDC2_Q9H6S0_788_LLAPVNCPIADFLMK (UniProt Q9H6S0),–,–,-0.0326,-0.072
ZYX_Q15942_467_AYHPHCFTCVVCAR (UniProt Q15942),–,–,0.229,0.194
ZMYM4_Q5VZL5_1499_SCVPNSPMWYSTFPIDPGTLDTMLTR (UniProt Q5VZL5),–,–,-0.668,-0.33
ZNF451_Q9Y4E5_150_TGTINCGTK (UniProt Q9Y4E5),–,–,-0.175,-1.18
XPO6_Q96QU8_324_NCVPMEFEEYLLR (UniProt Q96QU8),–,–,-0.0141,0.145
WIPI2_Q9Y4P8_430_LAYTDDLGAVGGACLEDEASALRLDEDSEHPPMILR (UniProt Q9Y4P8),–,–,-0.352,-0.0492
